# Assay results published in PubChem BioAssay (Tox21).
# Activity calls are given as the source filed them. The call rests on the fitted dose curve; in most records, active means well fitted inhibition curve with a large enough effect in the repeat runs (not every such curve was filed as active); inconclusive means weak or mixed curves; inactive means flat fitted curve, though single readings scatter.
# Molecular target: Thyrotropin-releasing hormone receptor (Homo sapiens) (UniProt P34981)
# Assay: qHTS assay to identify small molecule antagonists of the thyrotropin-releasing hormone receptor (TRHR) signaling pathway (AID 1346877)
# Details: TRHR-HEK293, TRH-induced calcium fluorescence, antagonist mode; series mostly up to 51.3 µM
# Source text: National Center for Advancing Translational Sciences [NCATS]
# NIH Chemical Genomics Center [NCGC]
# U.S. Environmental Protection Agency [EPA]
# National Institutes of Environmental Health Sciences [NIEHS]
# National Toxicology Program [NTP]
# U.S. Food and Drug Administration [FDA]
# Thyrotropin-releasing hormone (TRH) receptor (TRHR) is a G-protein-coupled receptor which binds the tripeptide thyrotropin releasing hormone. TRHR is found in the brain and, when bound by TRH, acts (through phospholipase C) to increase intracellular inositol trisphosphate. It plays a crucial role in the anterior pituitary where it controls the synthesis and secretion of thyroid stimulating hormone and prolactin. The TRHR-Hek293 assay is a cell-based assay, and it has the potential to screen G protein-coupled receptors. A compound/drug can either activate (agonist) or suppress (antagonist) GPCRs that can be monitored by levels of intracellular calcium. In this assay, the Tox21 10K compound library was screened to identify potential TRHR antagonists.
# Tox21 Assay Protocol Summary:
# The TRHR-Hek293 cells were dispensed at 1500cells/4uL/well in 1536-well black-clear bottom plates using a Multidrop dispenser. After the assay plates were incubated at a 37 C/5% CO2 incubator for 18 hours, 4 uL of Dye-Loading Solution was added to each well. The plates were incubated at 37 C for 2 hours. For agonist mode, 23 nL of compounds dissolved in DMSO, positive controls or DMSO only was transferred to the assay plate by a pin tool. The fluorescence intensity in the plates was measured using FDSS 7000EX kinetic plate reader for 3 min at 1 sec intervals. For antagonist mode, 23 nL of compounds dissolved in DMSO, positive controls or DMSO only was transferred to the assay plate by a pin tool. After 5 min incubation at room temperature, 1 uL of TRH was added on the top of the cell/compound mixtures to achieve a final agonist concentration of 1 nM. The fluorescence intensity in the plates was measured using FDSS 7000EX kinetic plate reader for 3 min at 1 sec intervals. Each test compound was measured at 15 concentrations and in triplicates.
# Sequence of Thyrotropin-releasing hormone receptor (Homo sapiens) (P34981 whole entry, looked up): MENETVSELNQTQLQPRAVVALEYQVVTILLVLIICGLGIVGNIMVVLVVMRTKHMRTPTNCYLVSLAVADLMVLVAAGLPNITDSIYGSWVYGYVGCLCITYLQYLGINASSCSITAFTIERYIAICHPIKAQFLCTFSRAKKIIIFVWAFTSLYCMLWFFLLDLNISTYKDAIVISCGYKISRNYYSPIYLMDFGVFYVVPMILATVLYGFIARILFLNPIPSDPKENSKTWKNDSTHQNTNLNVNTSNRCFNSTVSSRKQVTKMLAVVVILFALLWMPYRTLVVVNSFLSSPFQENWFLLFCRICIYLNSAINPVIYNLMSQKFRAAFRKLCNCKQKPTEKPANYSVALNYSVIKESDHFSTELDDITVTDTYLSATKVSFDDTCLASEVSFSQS
row,Compound,outcome
1,CS(=O)(=O)c1ccc(-c2cn3ccccc3n2)cc1,inactive
2,c1cc(N(CC2CO2)CC2CO2)ccc1Cc1ccc(N(CC2CO2)CC2CO2)cc1 (stereo not given),inactive
3,NNC(=O)CP(=O)(c1ccccc1)c1ccccc1,inactive
4,Nc1cccc2c1CN(C1CCC(=O)NC1=O)C2=O (stereo not given),inactive
5,OCCN1CCN(CCCN2c3ccccc3Sc3ccc(Cl)cc32)CC1,inactive
6,CC(C)C(O)(c1ccc(OC(F)(F)F)cc1)c1cncnc1 (stereo not given),inactive
7,CC(=O)N/N=C/c1ccc([N+](=O)[O-])o1,inactive
8,O=C1c2ccccc2C(=O)C1c1nc2ccccc2c(Br)c1O,inactive
9,CCCCCCNC(=O)n1cc(F)c(=O)[nH]c1=O,inactive
10,CCn1cc(C(=O)O)c(=O)c2cc(F)c(N3CCNCC3)cc21,inactive
11,O=[N+]([O-])c1ccc(Nc2ccc(Nc3ccccc3)c(S(=O)(=O)O)c2)c([N+](=O)[O-])c1,inactive
12,CCN(CC)CCNC(=O)COc1ccc(OC)cc1,inactive
13,CC(C)COCC(CN(Cc1ccccc1)c1ccccc1)N1CCCC1 (stereo not given),inactive
14,CCOC(C)=O,inactive
15,Clc1cc(Cl)nc(Cl)n1,inactive
16,CC(CN(C)C)C(C)(O)Cc1ccc(Cl)cc1 (stereo not given),inactive
17,Nc1ccc(N=Nc2ccccc2)c(N)c1,inactive
18,CC1=C(CC=O)C(C)(C)CCC1,inactive
19,O=C1CCCCCCCCCCOCCCCO1,inactive
20,COC(=O)CS,inactive

row,Compound,outcome
1,COC(=O)[C@H]1[C@H]2C[C@@H]3c4[nH]c5cc(OC)ccc5c4CCN3C[C@H]2C[C@@H](OC(=O)/C=C/c2ccc(O)c(OC)c2)[C@@H]1OC,inactive
2,O=C1c2ccccc2C(=O)C1c1ccc(Br)cc1,inactive
3,COc1cc(C(=O)NCCCCCC(=O)O)cc(OC)c1OC,inactive
4,Cc1ccco1,inactive
5,O=C(/C=C/c1ccc(O)c(O)c1)O[C@@H]1C[C@@](OC(=O)/C=C/c2ccc(O)c(O)c2)(C(=O)O)C[C@@H](O)[C@@H]1O,inactive
6,CCCCCCCCN,inactive
7,CN1CCCN=C1COC(=O)C(O)(c1ccccc1)C1CCCCC1 (stereo not given),inactive
8,CCCCC(CC)CN (stereo not given),inactive
9,CCCCCCCCCCC(=O)O,inactive
10,C[C@H]1C[C@H](O)c2ccsc2S1(=O)=O,inactive
11,C=C/C(C)=C/C/C=C(\C)CCC=C(C)C,inactive
12,CCC=CC#N,inactive
13,CCOC(=O)c1ccccc1C(=C1C=C(Br)C(=O)C(Br)=C1)c1cc(Br)c(O)c(Br)c1,inactive
14,CCC1NC(=O)c2cc(S(N)(=O)=O)c(Cl)cc2N1 (stereo not given),inactive
15,COC(=O)CCS,inactive
16,O=C1c2ccccc2C(=O)c2c(O)c(O)cc(O)c21,inactive
17,O=C(CCc1ccc(O)cc1)c1c(O)cc(O)cc1O,inactive
18,CC(CCC(=O)O)C(=O)O (stereo not given),inactive
19,CN(C(=O)CN(CCO)CC(=O)N(C)C(C)(C)Cc1ccccc1)C(C)(C)Cc1ccccc1,inactive
20,Cc1ccc(Cl)c(Nc2ccccc2C(=O)O)c1Cl,inactive
